Here are results for nine molecules from PubChem BioAssay (NCATS).

Test [1] concerns the target Cytochrome P450 1A2 (Homo sapiens) (UniProt P05177). In words: p450-cyp1a2 (AID 410; calls by dose curve; note: potency is the fitted concentration of half-maximal effect). In short, it runs like this:
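Read-out is luminescence from luciferin produced by CYP1A2 demethylation of Luciferin-ME (100uM, at Km). Detection reagent stopped the 60 min NADPH-dependent reaction; signals were normalized to 57 uM furafylline.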

In test [2] the target is Glucocorticoid receptor (Homo sapiens) (UniProt P04150). Kind of test: GR-GFP Redistribution (AID 450;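 active = compounds whose dose series gives a full or clear partial fitted curve of increased nuclear translocation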; note: potency is the fitted concentration of half-maximal effect). The following applies: U2OS GR-GFP nuclear translocation, laser cytometry, 2 h.
The target is the same in test [3]. In words: GR-EFC Redistribution (AID 451; calls by dose curve; note: potency is the fitted concentration of half-maximal effect). The following applies: CHO-K1 GR-EFC translocation, beta-gal luminescence, 2 h. The method, boiled down:
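CHO-K1 cells stably expressing nuclear-localized β-gal enzyme acceptor and GR fused C-terminally to the enzyme donor fragment; ligand-driven nuclear translocation restores β-gal by complementation. Compounds titrated up to 46 uM final, 2 h at 37 °C; luminescence read.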

Test [4] addresses 3',5'-cyclic-AMP phosphodiesterase 4B (Homo sapiens) (UniProt Q07343). Kind of test: qHTS Assay for Inhibitors of PDE-IV (AID 607; active = well fitted activation curve with a large enough effect in the main read-out, with a control signal flat, not every such curve was filed as active; note: % of control where 0% means no effect). The method, boiled down: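 Cell-based read-out of cAMP via a modified cyclic nucleotide-gated channel and membrane potential dye (535/590 nm) in HEK293 cells expressing PDE4 endogenously. Compounds tested up to 22.9 uM final; 100 uM RO 20-1724 reference.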

Test [5] concerns the target Cytochrome P450 2D6 (Homo sapiens) (UniProt P10635). Kind of test: qHTS Assay for Inhibitors and Substrates of Cytochrome P450 2D6 (AID 891). Note: nearly all actives have a fitted effect of over 60% in size. Note: potency is the fitted concentration of half-maximal effect. The method, boiled down:
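Luminescent read-out of luciferin formed by 5 nM human CYP2D6 demethylating 30 uM Luciferin-ME EGE (Km level) over 60 min at room temperature after NADPH regeneration addition. Data normalized to full inhibition by 1.43 uM quinidine.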
For orientation: qHTS replaces the single test concentration by a dilution series.

In test [6] the target is Cytochrome P450 2C9 (Homo sapiens) (UniProt P11712). Kind of test: qHTS Assay for Inhibitors and Substrates of Cytochrome P450 2C9 (AID 883). Note: nearly all actives have a fitted effect of over 60% in size. Note: potency is the fitted concentration of half-maximal effect. The method, boiled down:
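Human CYP2C9 (10nM) hydroxylated Luciferin-H (100uM, at its KM) to luciferin in 25mM KPO4. Compound was preincubated 10 min at 37C, then NADPH regeneration started a 60 min reaction at 37C. Luminescence was read after detection reagent, normalized to 57uM sulphaphenazole.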

In test [7] the target is Cytochrome P450 2C19 (Homo sapiens) (UniProt P33261). Kind of test: qHTS Assay for Inhibitors and Substrates of Cytochrome P450 2C19 (AID 899). Note: nearly all actives have a fitted effect of over 60% in size. Note: potency is the fitted concentration of half-maximal effect. The method, boiled down:
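Human CYP2C19 (5nM) with Luciferin-H EGE at 10uM (its KM) in 50mM KPO4 was preincubated with compound for 10 min at 37C. NADPH regeneration started a 60 min 37C reaction. Luciferin was read by luminescence, normalized to 57uM ketoconazole.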

Test [8] addresses Cytochrome P450 3A4 (Homo sapiens) (UniProt P08684). In words: qHTS Assay for Activators of Cytochrome P450 3A4 (AID 885). Note: nearly all actives have a fitted effect of over 65% in size. In short, it runs like this:
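Luminescent readout of luciferin formed from 25 uM Luciferin-PPXE (KM level) by 20 nM CYP3A4 in 200 mM KPO4, with 60 min NADPH-driven reaction at room temperature after 10 min compound exposure. Ketoconazole (57 uM) defined 100% inhibition.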

Test [9] is described as follows: Cell Viability - BJ (AID 421; calls by dose curve;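 note: potency is the fitted concentration of half-maximal effect; cells exposed to compound for 40 hours at 37 °C before readout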). The following applies: BJ fibroblast viability, qHTS. The method, boiled down: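 Cytotoxicity as drop in intracellular ATP (CellTiter-Glo, 20 min RT) after 40 hr compound exposure of BJ fibroblasts at 37 °C. Titrations scaled between DMSO and 100 uM tamoxifen, Hill-fitted for AC50.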
Test [10] can be described thus: Cell Viability - MRC5 (AID 434; calls by dose curve;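 note: potency is the fitted concentration of half-maximal effect; cells exposed to compound for 40 hours at 37 °C; potency reflects cytotoxicity seen as loss of intracellular ATP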). The following applies: MRC5 lung fibroblast viability, qHTS. In short, it runs like this:
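Decrease in intracellular ATP, quantified by luciferase light output, reflects compound toxicity toward MRC5 cells exposed for 40 hr in complete culture medium. Concentration-response curves, scaled between DMSO and 100 uM tamoxifen, gave AC50 values.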

A short description of test [11]: Cell Viability - SK-N-SH (AID 435; calls by dose curve;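 note: potency is the fitted concentration of half-maximal effect; compound exposure lasted 40 h at 37 °C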). The following applies: SK-N-SH neuroblastoma cell viability qHTS. In short, it runs like this:
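Cells seeded at 1500 per well and incubated 5 hr at 37 °C. Compound added, then 40 hr at 37 °C. CellTiter-Glo added, 20 min at room temperature, luminescence read.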

Test [12] addresses Mitogen-activated protein kinase 10 (Mus musculus) (UniProt Q61831). Kind of test: JNK3 AlphaScreen Assay (AID 530; active = well fitted curve in either direction with a large enough effect, not every such curve was filed as active;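 note: kinase came from lysate of stimulated human HepG2 cells; signal reports phosphorylation of biotinylated GST-cJun 1-79 at Ser73 with 10 µM ATP; % is set by controls: 0 for no effect and ±100 for the full control effect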). The method, boiled down: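 Biotinylated GST-cJun(1-79) served as substrate for JNK3 in HepG2 lysates stimulated with IL-1beta and TNF-alpha. ATP was 10 uM final, pH 7.6. Ser73 phosphorylation was quantified by AlphaScreen (680 nm excitation).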
A short description of test [13]: Cellular Toxicity (caspase-3) Renal Proximal Tubule (AID 667).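 Note: cells exposed to compound for 16 hours at 37 °C before detection; 0% = DMSO basal and 100% = 10 µM staurosporine.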 The following applies: renal proximal tubule cells; at 91.7 µM (top of the series) unless noted. In short, it runs like this: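 In qHTS format, rat primary proximal tubule cells seeded at 1000 per well are exposed to compounds for 16 hours at 37 °C. An increase in Caspase-Glo 3/7 luminescence indicates caspase activation.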

Test [14] deals with Cytochrome P450 3A4 (Homo sapiens) (UniProt P08684). Kind of test: qHTS Assay for Inhibitors and Substrates of Cytochrome P450 3A4 (AID 884). Note: nearly all actives have a fitted effect of over 50% in size. Note: potency is the fitted concentration of half-maximal effect. In short, it runs like this: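 Luminescent readout of luciferin produced by CYP3A4 (20 nM) dealkylation of Luciferin-PPXE, 25 uM (its KM). NADPH-driven reaction ran 60 min at RT after 10 min compound preincubation; data scaled to 57 uM ketoconazole as 100% inhibition.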

Test [15] can be described thus: MultiTox-Fluor Cytotoxicity Assay - LYMP1-002 - Live Cells (AID 955). Note: % is set by controls: 0 for no effect and ±100 for the full control effect. The method, boiled down:
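In this qHTS viability format, lymphoblastoid cells (LYMP1-002, human) received compound for 16 hr at 37 C. Fluorogenic GF-AFC cleavage by viable cells was detected at 405/510 nm after 1 h at room temperature.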

The nature of test [16]: MultiTox-Fluor Cytotoxicity Assay - LYMP1-003 - Live Cells (AID 962).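 Note: 0% = DMSO only and full loss = 92 µM tetraoctylammonium bromide; cytotoxic hits lower the live-cell protease signal.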 In short, it runs like this:
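Human lymphoblastoid line LYMP1-003 in complete culture medium, treated 16 hr with titrated compounds. Viable cells quantified via cell-permeant GF-AFC substrate fluorescence; AC50 derived by Hill fitting.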

The nature of test [17]: Cell Viability - LYMP2-008 (AID 980). Note: nearly all actives have a fitted effect of over 60% in size. Note: potency is the fitted concentration of half-maximal effect. In short, it runs like this: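 Measured: ATP-dependent luminescence, proportional to viable cell number, in human lymphoblastoid cells treated 24 hr with compound in complete culture medium. Values are AC50s from Hill-equation modelling of qHTS titrations.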
The nature of test [18]: qHTS assay for small molecule agonists of the antioxidant response element (ARE) signaling pathway measured by Nrf2-dependant transcriptional activity - cell viability counter screen (AID 720653; active = well fitted curve in the direction sought with a large enough effect in the repeat runs; an effect the other way counts as inactive or inconclusive; note: % is set by controls: 0 for no effect and ±100 for the full control effect). The following applies: ARE-bla HepG2 viability, CellTiter-Glo ATP luminescence, 16 h; max response: hits give low values. The method, boiled down:
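ARE-bla HepG2 cells (2,000/well) rested 5 hrs at 37C/5% CO2, then exposed to compounds in DMSO for 16 hrs. Viability was read in the same wells as intracellular ATP by luminescence, 30 min at room temperature after reagent addition.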

Values without a mark were called inactive. Inconclusive results are not listed. Active and inactive are the calls of the source. Unless noted, calls come from the whole dose curve; as a rule, active = well fitted curve in the direction sought with a large enough effect; inconclusive = small, poorly fitted or top-dose-only effect, or another doubt; inactive = no such curve, though single readings can be large; an effect the other way counts as inactive or inconclusive.

Cytochrome P450 3A4 (Homo sapiens), sequence (P08684 whole entry, looked up): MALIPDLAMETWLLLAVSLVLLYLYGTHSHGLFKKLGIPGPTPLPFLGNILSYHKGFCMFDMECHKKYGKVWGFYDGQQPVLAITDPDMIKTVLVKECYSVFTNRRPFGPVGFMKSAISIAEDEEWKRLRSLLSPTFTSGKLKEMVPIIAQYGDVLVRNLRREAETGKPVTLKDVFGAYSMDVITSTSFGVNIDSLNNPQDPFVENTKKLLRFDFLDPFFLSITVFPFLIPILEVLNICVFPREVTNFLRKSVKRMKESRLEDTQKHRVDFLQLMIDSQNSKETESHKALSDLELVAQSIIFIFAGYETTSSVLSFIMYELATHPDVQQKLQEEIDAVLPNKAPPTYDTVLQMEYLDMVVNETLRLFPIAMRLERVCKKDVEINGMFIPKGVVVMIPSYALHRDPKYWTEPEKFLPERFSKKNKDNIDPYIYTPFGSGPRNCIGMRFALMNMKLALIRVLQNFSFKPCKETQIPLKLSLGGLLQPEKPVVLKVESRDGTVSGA
Cytochrome P450 2C9 (Homo sapiens), sequence (P11712 whole entry, looked up): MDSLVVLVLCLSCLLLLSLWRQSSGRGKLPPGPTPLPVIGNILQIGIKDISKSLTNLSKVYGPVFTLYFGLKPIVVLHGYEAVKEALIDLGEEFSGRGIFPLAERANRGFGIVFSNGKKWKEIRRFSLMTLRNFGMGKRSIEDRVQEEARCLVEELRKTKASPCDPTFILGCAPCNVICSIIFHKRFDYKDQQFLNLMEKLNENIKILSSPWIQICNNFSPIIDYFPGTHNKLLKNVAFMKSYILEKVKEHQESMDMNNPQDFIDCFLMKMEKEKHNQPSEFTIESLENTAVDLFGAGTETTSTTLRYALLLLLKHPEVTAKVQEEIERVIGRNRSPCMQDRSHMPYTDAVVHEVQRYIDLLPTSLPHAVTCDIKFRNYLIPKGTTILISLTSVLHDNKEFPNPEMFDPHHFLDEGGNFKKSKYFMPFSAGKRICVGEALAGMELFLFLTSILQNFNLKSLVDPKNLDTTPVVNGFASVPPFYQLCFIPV
Cytochrome P450 2D6 (Homo sapiens), sequence (P10635 whole entry, looked up): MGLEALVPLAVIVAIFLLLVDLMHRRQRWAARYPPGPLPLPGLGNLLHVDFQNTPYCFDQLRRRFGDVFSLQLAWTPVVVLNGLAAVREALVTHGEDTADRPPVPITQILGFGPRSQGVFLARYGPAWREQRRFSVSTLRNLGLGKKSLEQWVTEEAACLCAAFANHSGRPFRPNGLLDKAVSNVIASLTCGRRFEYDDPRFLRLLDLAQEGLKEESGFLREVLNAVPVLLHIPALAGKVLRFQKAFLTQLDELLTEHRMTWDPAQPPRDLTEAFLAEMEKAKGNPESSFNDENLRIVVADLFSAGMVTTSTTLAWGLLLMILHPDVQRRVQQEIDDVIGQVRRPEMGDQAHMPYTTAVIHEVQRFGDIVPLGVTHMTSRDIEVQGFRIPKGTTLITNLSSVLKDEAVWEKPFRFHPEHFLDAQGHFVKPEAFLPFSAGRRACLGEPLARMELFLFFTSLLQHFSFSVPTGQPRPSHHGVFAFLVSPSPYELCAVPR
Glucocorticoid receptor (Homo sapiens), sequence (P04150 whole entry, looked up): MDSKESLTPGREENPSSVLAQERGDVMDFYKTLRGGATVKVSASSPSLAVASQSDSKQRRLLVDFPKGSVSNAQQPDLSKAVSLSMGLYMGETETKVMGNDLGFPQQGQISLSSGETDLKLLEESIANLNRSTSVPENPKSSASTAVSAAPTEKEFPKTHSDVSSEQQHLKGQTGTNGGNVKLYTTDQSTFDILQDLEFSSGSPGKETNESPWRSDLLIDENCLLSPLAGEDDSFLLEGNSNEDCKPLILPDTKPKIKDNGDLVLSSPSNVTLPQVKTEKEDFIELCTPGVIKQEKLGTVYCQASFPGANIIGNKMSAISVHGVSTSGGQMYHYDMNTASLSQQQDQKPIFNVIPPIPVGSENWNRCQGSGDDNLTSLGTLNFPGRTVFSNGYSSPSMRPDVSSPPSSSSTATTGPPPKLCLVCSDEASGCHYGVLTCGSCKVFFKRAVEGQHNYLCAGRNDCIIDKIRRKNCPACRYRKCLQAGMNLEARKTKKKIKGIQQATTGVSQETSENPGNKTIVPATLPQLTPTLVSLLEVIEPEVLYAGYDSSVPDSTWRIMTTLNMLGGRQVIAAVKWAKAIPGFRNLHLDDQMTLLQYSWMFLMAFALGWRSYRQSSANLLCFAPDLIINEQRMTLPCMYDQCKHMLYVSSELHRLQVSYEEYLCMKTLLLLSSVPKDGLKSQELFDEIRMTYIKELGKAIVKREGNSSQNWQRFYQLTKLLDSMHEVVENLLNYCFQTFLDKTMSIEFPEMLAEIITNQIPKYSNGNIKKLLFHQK
3',5'-cyclic-AMP phosphodiesterase 4B (Homo sapiens), sequence (Q07343 whole entry, looked up): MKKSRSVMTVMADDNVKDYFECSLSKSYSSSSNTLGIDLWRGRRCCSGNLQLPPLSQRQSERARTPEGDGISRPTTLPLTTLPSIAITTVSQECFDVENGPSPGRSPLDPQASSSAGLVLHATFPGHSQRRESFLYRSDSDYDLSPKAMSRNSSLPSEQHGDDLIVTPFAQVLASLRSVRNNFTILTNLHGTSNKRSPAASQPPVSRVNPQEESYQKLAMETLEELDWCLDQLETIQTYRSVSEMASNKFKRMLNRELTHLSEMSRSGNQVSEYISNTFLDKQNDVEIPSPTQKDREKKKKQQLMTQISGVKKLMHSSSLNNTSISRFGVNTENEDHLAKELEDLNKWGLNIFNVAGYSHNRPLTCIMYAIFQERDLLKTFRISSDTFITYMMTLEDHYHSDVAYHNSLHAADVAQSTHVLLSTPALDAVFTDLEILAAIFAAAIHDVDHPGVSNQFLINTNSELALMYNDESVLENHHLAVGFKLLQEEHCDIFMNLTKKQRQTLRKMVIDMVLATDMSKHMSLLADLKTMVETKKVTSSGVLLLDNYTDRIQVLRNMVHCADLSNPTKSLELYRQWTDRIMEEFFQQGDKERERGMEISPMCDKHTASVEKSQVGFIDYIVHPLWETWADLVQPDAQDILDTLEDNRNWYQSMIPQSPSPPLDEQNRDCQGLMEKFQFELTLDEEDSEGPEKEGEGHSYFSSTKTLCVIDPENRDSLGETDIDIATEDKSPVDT
Cytochrome P450 1A2 (Homo sapiens), sequence (P05177 whole entry, looked up): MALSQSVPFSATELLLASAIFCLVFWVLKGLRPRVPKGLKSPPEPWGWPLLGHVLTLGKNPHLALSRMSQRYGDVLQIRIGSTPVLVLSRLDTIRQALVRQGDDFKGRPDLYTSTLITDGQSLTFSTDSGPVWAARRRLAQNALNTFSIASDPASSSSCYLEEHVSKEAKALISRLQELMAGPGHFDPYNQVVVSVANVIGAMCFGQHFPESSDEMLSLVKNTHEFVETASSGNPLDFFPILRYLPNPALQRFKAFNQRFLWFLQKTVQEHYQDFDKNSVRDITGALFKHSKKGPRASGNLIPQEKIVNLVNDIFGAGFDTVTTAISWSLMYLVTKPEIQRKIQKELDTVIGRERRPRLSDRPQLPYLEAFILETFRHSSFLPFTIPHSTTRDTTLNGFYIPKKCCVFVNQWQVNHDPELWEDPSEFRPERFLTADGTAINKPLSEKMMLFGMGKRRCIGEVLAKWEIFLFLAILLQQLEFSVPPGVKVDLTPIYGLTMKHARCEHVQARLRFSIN
Cytochrome P450 2C19 (Homo sapiens), sequence (P33261 whole entry, looked up): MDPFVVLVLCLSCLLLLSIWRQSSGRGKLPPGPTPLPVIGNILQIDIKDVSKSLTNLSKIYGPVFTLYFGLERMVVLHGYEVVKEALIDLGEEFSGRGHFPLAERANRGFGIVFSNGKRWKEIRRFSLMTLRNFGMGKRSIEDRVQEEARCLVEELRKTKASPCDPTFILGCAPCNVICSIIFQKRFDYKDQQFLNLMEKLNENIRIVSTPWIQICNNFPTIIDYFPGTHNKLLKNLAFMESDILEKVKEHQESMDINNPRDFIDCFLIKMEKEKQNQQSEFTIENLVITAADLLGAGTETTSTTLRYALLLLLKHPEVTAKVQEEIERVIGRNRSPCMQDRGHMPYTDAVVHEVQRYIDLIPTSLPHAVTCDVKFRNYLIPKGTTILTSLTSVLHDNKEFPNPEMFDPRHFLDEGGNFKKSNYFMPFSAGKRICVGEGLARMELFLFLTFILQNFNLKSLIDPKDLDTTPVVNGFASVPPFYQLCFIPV

Take `CC(C)C[C@H]1C(=O)N2CCC[C@@H]2[C@]2(O)O[C@](NC(=O)[C@H]3C=C4c5cccc6[nH]cc(c56)C[C@H]4N(C)C3)(C(C)C)C(=O)N12`: the Potency in test [1] is 31.6 µM (active); in [2] it was greater than 46 µM; in test [3], greater than 46 µM. For the same molecule, the molecule was called inactive in [4]. In addition, the Potency result in [5] is “inactive”.
With `CC1=C2[C@@H]3OC(=O)[C@H](C)[C@H]3CC[C@@]2(C)C=CC1=O`, the values for the Potency in test [1], in test [2] and in test [3] were 31.6 µM (active), greater than 46 µM and greater than 46 µM, respectively. The Potency entry in test [6], in test [5] and in test [7] was “inactive” each time.
On to `CN[C@@H](C)[C@@H](O)c1ccccc1`, for which the Potency in [1] was 3.16 µM (active); in [3], greater than 46 µM; in test [6], 0.794 µM (active); in test [5] it was 12.6 µM (active); in test [7], 1.58 µM (active). Moreover, the Potency result in test [8] was “inactive”.
As to `O=C(O)C1C(C(=O)O)C2(Cl)C(Cl)=C(Cl)C1(Cl)C2(Cl)Cl` (configuration not stated), the Potency in test [9], in [10] and in [11] was greater than 92 µM each time. The outcome in test [12] was inactive. Besides, the caspase-3 activation in [13] was -21% [at 91.7 µM, primary cells freshly taken from rat, solvent-only wells 0%, staurosporine 100%]. Besides, the Potency result in [14], in test [15], in [16] and in [17] was “inactive” in each case. Further, in [18], the max response is 5.57%.
As to `N#CC(Cl)Cl`, the Potency is greater than 92 µM in [9], greater than 92 µM in test [10], greater than 92 µM in test [11] and 12.6 µM (active) in test [17]. Further, in [12], the outcome was inactive. Moreover, the caspase-3 activation in test [13] is -4.27% [at 91.7 µM, primary cells freshly taken from rat, solvent-only wells 0%, staurosporine 100%]. Also, the Potency result in test [8], in test [15] and in test [16] was “inactive” each time. For the same molecule, the max response in test [18] is -22.9%.
As for `ClC1=C(Cl)C2(Cl)C3C(Cl)C(Cl)CC3C1(Cl)C2(Cl)Cl` (configuration not stated), the molecule was called inactive in test [12]. Also, the caspase-3 activation in [13] was 19%. For the same molecule, the Potency in [14] was 15.8 µM (active). Moreover, the Potency result in [8], in test [15], in test [16] and in [17] was “inactive” each time. For the same molecule, the max response in [18] is -13.1%.
As to `CCCc1cc2c(n1Cc1cccc(Cl)c1)C(C)C1CN(C(=O)c3ccccc3)C(C)(C(=O)OC)C21` (configuration not stated), the Potency is 31.6 µM (active) in test [1], 5.01 µM (active) in test [6] and 5.01 µM (active) in test [14]. In addition, in [4], the molecule was called inactive. Besides, the Potency entry in test [8] was “inactive”.
Take `O=C(O)[C@@H]1C[C@H]1[C@@H](NP(=O)(c1ccccc1)c1ccccc1)c1ccccc1`: the Potency result in test [1] is “inactive”. Further, the call in [12] and in [4] was inactive.
As for `Cc1ccc2ccccc2c1C`, the Potency in test [9], in [10] and in [11] was greater than 92 µM in each case. The max response in test [18] is 9.36%.
